Measured values from PubChem BioAssay AID1159580 (chemical genetic matrix, 2015).
Values joined by “and” are separate entries in the source; they are usually repeats but may differ in a detail not shown here. Identical values can stand only once. Among all 5,500 compounds or so, about 2,000 (36%) were called active. Inconclusive results (about 18%) are left out. Rule as the data show it: active = normalized growth mostly below about 0.91 (no sharp cut-off); inconclusive = no clear call, values can overlap the other calls; inactive = mostly above about 0.92. This is one part of the list.

Assay: chemical genetic growth profiling, strain panel (AID 1159580);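 also: tested at 20 µM; growth read once vehicle control cultures reached saturation at 30 °C; 1 = growth at the plate median or of vehicle wells; lower values mean less growth of the strain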
Details: S. cerevisiae deletion strains, growth OD

Measured: normalized growth

CC1=C(/C=C/C(C)=C/C=C/C(C)=C/C=C/C=C(C)/C=C/C=C(C)/C=C/C2=C(C)CCCC2(C)C)C(C)(C)CCC1
active: locus YBR009C, strain hhf1, hits give low values 1.1 [resistant]
inactive: locus YAL021C, strain ccr4, hits give low values 0.978 | locus YAL026C, strain drs2, hits give low values 0.997 | locus YAL030W, strain snc1, hits give low values 0.995 | locus YBL061C, strain skt5, hits give low values 0.997 | locus YBR021W, strain FUR4, hits give low values 0.99 | locus YBR023C, strain chs3, hits give low values 0.992 | locus YBR171W, strain sec66, hits give low values 0.977 | locus YBR229C, strain ROT2, hits give low values 1.01 | locus YBR231C, strain swc5, hits give low values 1.02 | locus YBR279W, strain paf1, hits give low values 0.987 | locus YCL011C, strain gbp2, hits give low values 0.997 | locus YCL016C, strain dcc1, hits give low values 1.01 | locus YCL029C, strain bik1, hits give low values 1.02 | locus YCL061C, strain MRC1, hits give low values 0.995 | locus YCL069W, strain vba3, hits give low values 0.997 | locus YCR088W, strain abp1, hits give low values 0.995 | locus YDL005C, strain med2, hits give low values 0.998 | locus YDL035C, strain GPR1, hits give low values 1 | locus YDL040C, strain nat1, hits give low values 0.995 | locus YDL074C, strain BRE1, hits give low values 1 | locus YDL101C, strain DUN1, hits give low values 1.01 | locus YDL134C, strain PPH21, hits give low values 1.01 | locus YDL185W, strain tfp1, hits give low values 1.02 | locus YDL192W, strain arf1, hits give low values 1.02 | locus YDR001C, strain nth1, hits give low values 0.987 | locus YDR069C, strain doa4, hits give low values 0.994 | locus YDR101C, strain arx1, hits give low values 0.982 | locus YDR137W, strain rgp1, hits give low values 0.964 | locus YDR150W, strain NUM1, hits give low values 1.01 | locus YDR159W, strain sac3, hits give low values 1.01 | locus YDR162C, strain NBP2, hits give low values 1.02 | locus YDR195W, strain ref2 0.999 | locus YDR297W, strain sur2, hits give low values 1.02 | locus YDR318W, strain mcm21, hits give low values 1.01 | locus YDR334W, strain swr1, hits give low values 0.99 | locus YDR335W, strain msn5, hits give low values 0.997 | locus YDR388W, hits give low values 1.01 | locus YDR392W, strain spt3, hits give low values 0.982 | locus YDR502C, strain sam2, hits give low values 0.993 | locus YEL003W, strain gim4, hits give low values 1.02 | locus YEL037C, strain rad23, hits give low values 0.999 | locus YEL061C, strain CIN8 (second series), hits give low values 0.997 | locus YEL061C, strain CIN8, hits give low values 1.01 | locus YER015W, strain faa2, hits give low values 0.973 | locus YER016W, strain bim1, hits give low values 1 | locus YER110C, hits give low values 1 | locus YER111C, strain swi4, hits give low values 0.983 | locus YER155C, strain BEM2 (second series), hits give low values 1.04 | locus YER155C, strain BEM2, hits give low values 1.01 | locus YER167W, strain BCK2, hits give low values 1.01 | locus YFR010W, strain ubp6, hits give low values 1 | locus YGL078C, strain dbp3, hits give low values 0.996 | locus YGL086W, strain mad1, hits give low values 1.01 | locus YGL167C, strain pmr1, hits give low values 0.992 | locus YGL173C, strain kem1, hits give low values 1 | locus YGL227W, strain vid30, hits give low values 0.99 | locus YGL240W, strain doc1, hits give low values 1.02 | locus YGL248W, strain PDE1, hits give low values 1.01 | locus YGL253W, strain hxk2, hits give low values 0.949 | locus YGR135W, strain pre9, hits give low values 1.03 | locus YGR229C, strain SMI1, hits give low values 1 | locus YGR252W, strain gcn5, hits give low values 0.998 | locus YHR013C, strain ard1, hits give low values 0.967 | locus YHR027C, strain rpn1, hits give low values 1.01 | locus YHR030C, strain SLT2, hits give low values 1.02 and 1.01 | locus YHR079C, strain IRE1 (second series), hits give low values 1 | locus YHR079C, strain IRE1, hits give low values 1.04 | locus YHR094C, strain hxt1, hits give low values 0.999 | locus YHR129C, strain ARP1, hits give low values 1.01 | locus YHR142W, strain chs7, hits give low values 0.967 | locus YHR200W, strain rpn10, hits give low values 1.01 | locus YIL066C, strain RNR3, hits give low values 1.01 | locus YIL073C, strain SPO22, hits give low values 1.07 | locus YIL125W, strain kgd1, hits give low values 0.998 | locus YIR030C, strain dcg1, hits give low values 1 | locus YJL092W, strain hpr5, hits give low values 0.992 | locus YJL095W, strain BCK1 (second series), hits give low values 0.989 | locus YJL095W, strain BCK1, hits give low values 1.03 and 1.02 | locus YJL115W, strain asf1, hits give low values 0.996 | locus YJL129C, strain trk1, hits give low values 0.969 | locus YJL134W, strain LCB3, hits give low values 1.01 | locus YJL154C, strain vps35, hits give low values 0.999 | locus YJL164C, strain tpk1, hits give low values 1.01 | locus YJL166W, strain qcr8, hits give low values 0.955 | locus YJL168C, strain set2, hits give low values 1 | locus YJL187C, strain SWE1 (second series), hits give low values 1.01 | locus YJL187C, strain SWE1, hits give low values 0.995
